Calls of active or inactive are those of the source.

Assay [1] can be described thus: binders of probe aFSTL3 on microarray, primary screen, stem cell growth factor project, biochemical, small-molecule microarray, fluorescence 635/667 (AID 1064).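 Note: measures binding of the biotinylated anti-FSTL3 antibody to printed compounds.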 As to conditions: higher = more signal.
Assay [2] is described as follows: binders from COS7 lysate, DM2A8 probe, primary screen, torsin A project, cell lysate, small-molecule microarray, fluorescence 635/667 (AID 1065). As to conditions: higher = more signal, COS7 lysate expressing mutant human TOR1A.
Assay [3] in a line: binders of probe aFGF2 on microarray, primary screen, stem cell growth factor project, biochemical, small-molecule microarray, fluorescence 635/667 (AID 1067).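 Note: measures binding of biotinylated aFGF2 protein to printed compounds on slides; z-score merges feature fluorescence and signal-to-noise across triplicate slides.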 Conditions: higher = more signal.
The nature of assay [4]: binders of probe aFGF10 on microarray, primary screen, stem cell growth factor project, biochemical, small-molecule microarray, fluorescence 635/667 (AID 1071).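 Note: score merges 667 nm spot intensity and signal to noise from triplicate slides.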 As to conditions: higher = more signal.
In assay [5] the target is Neurogenic locus notch homolog protein 2 (Homo sapiens) (UniProt Q04721). Nature of the assay: Notch2 binders on small-molecule microarrays, primary screen, biochemical, small-molecule microarray, 635 nm fluorescence, stem cell growth factors (AID 1073). As to conditions: Notch2 binding, higher = more signal.
Assay [6] concerns the target Pro-neuregulin-1, membrane-bound isoform (Homo sapiens) (UniProt Q02297). The assay is described as follows: NRG1 binders on small-molecule microarrays, primary screen, psychiatric disease protein project, biochemical, small-molecule microarray, fluorescence 635/667 (AID 1075).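 Note: score combines 667 nm spot fluorescence with signal to noise.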 As to conditions: NRG1 binding, 635 nm fluorescence, higher = more signal.
Assay [7] deals with Neuregulin-1 EGF-like domain. The assay is described as follows: binders of neuregulin-1 EGF-like domain, primary screen, biochemical, small-molecule microarray, 635 nm fluorescence (AID 1081).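 Note: binding of the protein to compounds printed on small-molecule microarray slides.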 Conditions: small-molecule microarray binding, higher = more signal.
The nature of assay [8]: FRG1 promoter luciferase signal modulators, primary screen, FRG1 inhibition for FSHD, cell-based, C2C12 myotubes, firefly/Renilla luciferase, luminescence (AID 1084). Conditions: higher = more signal, called active from +8 up or from −8 down.
A short description of assay [9]: binders of probe aFST on microarray, primary screen, stem cell growth factor project, biochemical, small-molecule microarray, fluorescence 635/667 (AID 1086).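 Note: score merges 667 nm fluorescence with signal-to-noise of each printed compound spot.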 As to conditions: higher = more signal.
The nature of assay [10]: binders of probe aHhip on microarray, primary screen, stem cell growth factor project, biochemical, small-molecule microarray, fluorescence 635/667 (AID 1087).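 Note: score merges spot fluorescence at 667nm with spot signal to noise ratio.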 As to conditions: higher = more signal.
For assay [11], the system named is PRMT1 (protein arginine N-methyltransferase 1). Nature of the assay: PRMT1 binders on small-molecule microarrays, primary screen, biochemical, small-molecule microarray, 635 nm fluorescence (AID 1088).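 Note: binding of Prmt1 protein to compounds spotted on small-molecule microarray slides.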 As to conditions: small-molecule microarray binding, higher = more signal.
A short description of assay [12]: yeast growth modulation, basal conditions, primary screen, YJM789 clinical isolate, OD600, 24 h (AID 1089).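 Note: growth of clinical yeast isolate S. cerevisiae YJM 789 seeded 1000 cells per well; test concentration not given here.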 Conditions: S. cerevisiae YJM789 growth, higher = more signal, called active from +8 up or from −8 down.
A short description of assay [13]: fission yeast growth modulation, primary screen, strain 972, OD600, 24 h, no modulator (AID 1090).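 Note: basal condition with compound alone and no growth modifier present; test concentration not given here.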 As to conditions: S. pombe 972 growth, higher = more signal, called active from +8 up or from −8 down.
Assay [14] can be described thus: S. cerevisiae growth modulation with rapamycin, primary screen, strain BY4716, OD600, 96 h (AID 1091). Note: test concentration not given here. As to conditions: higher = more signal, called active from +8 up or from −8 down.
In assay [15] the target is Torsin-1A-interacting protein 2 (Homo sapiens) (UniProt Q8NFQ8). The assay is described as follows: LULL1 binders on small-molecule microarray, primary screen, cell lysate, human LULL1 lysate, 635/667 nm fluorescence (AID 1092).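 Note: score merges per-feature 667 nm fluorescence with signal-to-noise.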 Conditions: hLULL1 lysate binding, 635 nm fluorescence, higher = more signal.
Assay [16] in a line: E. coli growth modulation, two-sided OD650, primary screen, E. coli filamentation project, strain DRC41, 24 h (AID 1093).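 Note: MC1000 strain lacking acrAB efflux and sulA so SOS filamentation is blocked; test concentration not given here.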 Conditions: OD650, 24 h, higher = more signal, called active from +8 up or from −8 down.
A short description of assay [17]: small-molecule microarray binders of probe aLefty2, primary screen, biochemical, biotinylated probe, 635/667 nm fluorescence (AID 1094).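 Note: score merges spot fluorescence near 667 nm with spot signal-to-noise ratio.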 As to conditions: higher = more signal.
The subject of assay [18] is Noggin (protein binding on small-molecule microarray). The assay is described as follows: Noggin binders on small-molecule microarray, primary screen, biochemical, 635/667 nm fluorescence (AID 1095).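 Note: score merges 667 nm feature fluorescence with signal to noise over triplicate slides.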 As to conditions: 635 nm fluorescence, higher = more signal.
For assay [19], the target named is Neurogenic locus notch homolog protein 3 (Homo sapiens) (UniProt Q9UM47). The assay is described as follows: NOTCH3 binders on small-molecule microarray, primary screen, biochemical, 635/667 nm fluorescence (AID 1096). As to conditions: NOTCH3 binding, 635 nm fluorescence, higher = more signal.
Assay [20] is described as follows: small-molecule microarray binders of probe aEGFR, primary screen, biochemical, biotinylated probe, 635/667 nm fluorescence (AID 1097).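 Note: probe is a biotinylated anti-EGFR antibody binding compounds printed on slides; score combines fluorescence near 667 nm and signal to noise of each spot.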 As to conditions: higher = more signal.

Neurogenic locus notch homolog protein 3 (Homo sapiens), sequence (Q9UM47 whole entry, looked up): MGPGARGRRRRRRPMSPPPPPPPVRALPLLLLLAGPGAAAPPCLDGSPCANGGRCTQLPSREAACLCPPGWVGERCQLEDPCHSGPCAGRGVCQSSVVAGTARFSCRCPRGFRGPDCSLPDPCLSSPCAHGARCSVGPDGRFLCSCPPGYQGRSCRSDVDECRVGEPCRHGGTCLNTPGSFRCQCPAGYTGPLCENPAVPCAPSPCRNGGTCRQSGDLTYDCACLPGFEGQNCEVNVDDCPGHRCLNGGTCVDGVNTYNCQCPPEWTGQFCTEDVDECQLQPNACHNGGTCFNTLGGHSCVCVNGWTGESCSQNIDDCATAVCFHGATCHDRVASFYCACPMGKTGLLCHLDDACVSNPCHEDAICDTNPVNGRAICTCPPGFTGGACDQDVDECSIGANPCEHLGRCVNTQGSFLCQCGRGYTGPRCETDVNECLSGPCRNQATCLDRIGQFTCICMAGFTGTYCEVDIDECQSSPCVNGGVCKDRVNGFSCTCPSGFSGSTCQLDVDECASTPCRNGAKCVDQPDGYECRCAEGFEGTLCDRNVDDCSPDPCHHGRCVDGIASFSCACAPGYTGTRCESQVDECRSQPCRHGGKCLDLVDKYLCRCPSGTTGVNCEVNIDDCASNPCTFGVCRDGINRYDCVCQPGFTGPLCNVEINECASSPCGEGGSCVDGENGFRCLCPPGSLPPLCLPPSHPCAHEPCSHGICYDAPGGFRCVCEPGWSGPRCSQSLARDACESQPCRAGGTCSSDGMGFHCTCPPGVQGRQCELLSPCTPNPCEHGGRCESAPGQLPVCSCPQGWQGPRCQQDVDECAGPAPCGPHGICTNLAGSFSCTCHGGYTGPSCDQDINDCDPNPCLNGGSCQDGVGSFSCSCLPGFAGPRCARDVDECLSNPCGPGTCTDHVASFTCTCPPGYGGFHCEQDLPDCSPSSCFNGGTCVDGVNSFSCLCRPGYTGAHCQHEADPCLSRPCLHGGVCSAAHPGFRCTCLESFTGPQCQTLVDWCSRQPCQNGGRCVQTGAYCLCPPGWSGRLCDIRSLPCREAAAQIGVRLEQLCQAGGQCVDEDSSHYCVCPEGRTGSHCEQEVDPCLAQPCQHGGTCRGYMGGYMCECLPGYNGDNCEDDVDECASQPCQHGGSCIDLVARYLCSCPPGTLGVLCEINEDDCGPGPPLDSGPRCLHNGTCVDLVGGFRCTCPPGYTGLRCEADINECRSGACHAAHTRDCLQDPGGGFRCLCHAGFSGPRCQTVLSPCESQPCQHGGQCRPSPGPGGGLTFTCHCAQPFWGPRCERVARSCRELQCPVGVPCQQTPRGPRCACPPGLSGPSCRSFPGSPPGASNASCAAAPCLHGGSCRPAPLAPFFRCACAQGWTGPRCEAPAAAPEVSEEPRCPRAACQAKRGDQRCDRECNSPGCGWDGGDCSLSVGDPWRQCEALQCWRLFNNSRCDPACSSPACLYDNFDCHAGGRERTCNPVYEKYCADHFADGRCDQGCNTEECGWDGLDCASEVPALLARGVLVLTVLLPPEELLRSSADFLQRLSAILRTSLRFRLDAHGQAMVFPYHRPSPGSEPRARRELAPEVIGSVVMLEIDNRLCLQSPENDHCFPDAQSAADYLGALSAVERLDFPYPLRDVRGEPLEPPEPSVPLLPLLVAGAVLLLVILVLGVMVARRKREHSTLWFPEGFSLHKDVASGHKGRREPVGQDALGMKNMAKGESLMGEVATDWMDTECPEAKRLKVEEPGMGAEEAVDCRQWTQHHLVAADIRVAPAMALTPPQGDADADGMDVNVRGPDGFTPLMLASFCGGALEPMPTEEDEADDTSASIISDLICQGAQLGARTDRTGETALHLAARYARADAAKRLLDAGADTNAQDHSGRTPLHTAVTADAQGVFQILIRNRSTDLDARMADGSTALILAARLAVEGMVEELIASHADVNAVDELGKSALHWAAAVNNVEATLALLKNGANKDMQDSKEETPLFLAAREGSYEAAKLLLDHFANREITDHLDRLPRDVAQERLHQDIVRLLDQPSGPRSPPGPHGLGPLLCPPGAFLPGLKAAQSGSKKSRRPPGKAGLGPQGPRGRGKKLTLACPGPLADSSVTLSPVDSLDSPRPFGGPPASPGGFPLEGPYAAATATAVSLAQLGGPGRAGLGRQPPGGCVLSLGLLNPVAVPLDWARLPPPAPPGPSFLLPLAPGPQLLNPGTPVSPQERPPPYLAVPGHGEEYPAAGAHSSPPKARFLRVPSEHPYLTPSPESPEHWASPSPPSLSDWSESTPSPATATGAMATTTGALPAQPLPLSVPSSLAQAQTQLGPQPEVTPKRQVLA
Neurogenic locus notch homolog protein 2 (Homo sapiens), sequence (Q04721 whole entry, looked up, canonical isoform): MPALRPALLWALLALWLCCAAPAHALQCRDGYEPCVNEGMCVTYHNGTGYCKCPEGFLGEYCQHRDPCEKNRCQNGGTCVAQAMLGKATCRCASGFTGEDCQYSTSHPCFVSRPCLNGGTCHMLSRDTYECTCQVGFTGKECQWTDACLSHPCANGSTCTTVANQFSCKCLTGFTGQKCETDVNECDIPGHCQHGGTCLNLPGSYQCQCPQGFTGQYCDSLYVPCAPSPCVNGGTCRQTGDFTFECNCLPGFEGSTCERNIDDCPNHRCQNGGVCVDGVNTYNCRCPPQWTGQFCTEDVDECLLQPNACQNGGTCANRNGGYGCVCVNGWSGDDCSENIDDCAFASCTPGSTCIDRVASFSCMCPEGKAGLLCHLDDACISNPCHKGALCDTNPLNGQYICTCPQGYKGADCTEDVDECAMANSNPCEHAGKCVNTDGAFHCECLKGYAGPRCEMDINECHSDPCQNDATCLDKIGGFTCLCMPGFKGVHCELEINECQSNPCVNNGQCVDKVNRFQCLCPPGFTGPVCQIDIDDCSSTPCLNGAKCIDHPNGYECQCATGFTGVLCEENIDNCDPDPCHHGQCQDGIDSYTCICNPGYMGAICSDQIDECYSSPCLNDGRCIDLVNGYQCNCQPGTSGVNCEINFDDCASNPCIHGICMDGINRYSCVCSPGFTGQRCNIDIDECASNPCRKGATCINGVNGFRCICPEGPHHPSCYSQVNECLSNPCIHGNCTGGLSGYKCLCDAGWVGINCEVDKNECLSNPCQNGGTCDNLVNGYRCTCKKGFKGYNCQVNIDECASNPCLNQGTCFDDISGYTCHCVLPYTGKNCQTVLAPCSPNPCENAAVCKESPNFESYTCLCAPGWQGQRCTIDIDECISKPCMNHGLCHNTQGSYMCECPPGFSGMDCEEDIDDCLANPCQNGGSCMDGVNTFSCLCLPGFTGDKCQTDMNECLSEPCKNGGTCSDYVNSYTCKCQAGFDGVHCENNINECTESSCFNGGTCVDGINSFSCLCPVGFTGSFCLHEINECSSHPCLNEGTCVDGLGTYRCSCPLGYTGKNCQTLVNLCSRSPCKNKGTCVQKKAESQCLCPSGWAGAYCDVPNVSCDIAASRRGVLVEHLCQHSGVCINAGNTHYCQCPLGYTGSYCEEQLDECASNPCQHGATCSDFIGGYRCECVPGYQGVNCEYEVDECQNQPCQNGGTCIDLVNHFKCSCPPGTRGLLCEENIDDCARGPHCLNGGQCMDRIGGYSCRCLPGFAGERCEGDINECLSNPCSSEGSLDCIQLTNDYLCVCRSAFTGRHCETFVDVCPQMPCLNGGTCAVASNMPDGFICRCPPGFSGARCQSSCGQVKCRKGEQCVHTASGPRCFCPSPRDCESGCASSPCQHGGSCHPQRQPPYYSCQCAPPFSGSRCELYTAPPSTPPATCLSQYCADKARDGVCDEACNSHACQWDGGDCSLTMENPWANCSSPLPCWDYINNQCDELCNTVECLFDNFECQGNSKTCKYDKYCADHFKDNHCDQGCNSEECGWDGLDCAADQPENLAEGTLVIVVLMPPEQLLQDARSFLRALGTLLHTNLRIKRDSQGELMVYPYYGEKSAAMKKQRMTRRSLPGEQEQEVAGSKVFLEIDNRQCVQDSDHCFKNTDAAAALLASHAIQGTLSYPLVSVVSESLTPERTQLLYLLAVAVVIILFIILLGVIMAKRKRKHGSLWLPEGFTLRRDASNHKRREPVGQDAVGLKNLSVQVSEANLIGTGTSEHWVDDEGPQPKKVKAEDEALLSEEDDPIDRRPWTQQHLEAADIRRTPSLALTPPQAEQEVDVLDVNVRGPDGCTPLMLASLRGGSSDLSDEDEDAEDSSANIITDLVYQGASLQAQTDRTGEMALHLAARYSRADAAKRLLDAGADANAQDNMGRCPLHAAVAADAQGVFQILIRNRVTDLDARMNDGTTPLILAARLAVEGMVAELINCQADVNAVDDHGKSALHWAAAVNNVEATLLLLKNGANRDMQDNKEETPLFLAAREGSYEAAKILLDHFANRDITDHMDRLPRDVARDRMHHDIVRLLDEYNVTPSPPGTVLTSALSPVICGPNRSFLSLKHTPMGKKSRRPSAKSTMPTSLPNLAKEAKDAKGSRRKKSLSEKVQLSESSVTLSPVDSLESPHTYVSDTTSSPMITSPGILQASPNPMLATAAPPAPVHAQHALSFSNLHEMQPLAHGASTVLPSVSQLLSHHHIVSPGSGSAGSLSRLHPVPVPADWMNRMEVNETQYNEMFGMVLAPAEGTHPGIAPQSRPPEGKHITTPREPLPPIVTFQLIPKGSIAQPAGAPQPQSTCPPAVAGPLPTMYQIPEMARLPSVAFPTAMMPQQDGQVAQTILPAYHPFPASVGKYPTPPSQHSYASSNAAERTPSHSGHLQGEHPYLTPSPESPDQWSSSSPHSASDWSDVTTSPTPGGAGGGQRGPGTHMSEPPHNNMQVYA

As to `C=CCC(OC(C)=O)[C@@H]1[C@@H](N(Cc2cc3ccccc3o2)C(=O)c2ccc(-c3ccccc3)cc2)c2cc(OCCCO)ccc2N1C(=O)c1ccc(-c2ccccc2)cc1` (stereo not given in full), the composite z-score in [1] is 0.218; in assay [2], -0.352; in [3] it was -0.0985; in assay [4], 0.0925; in assay [5] it was 0.11; in assay [6], -0.196. In addition, the composite z-score in assay [7] was -0.714; in assay [9] it was 0.105; in assay [10], -0.0994; in assay [11], -0.527; in assay [15] it was 0.94; in assay [17], 0.0711. For the same compound, the values for the composite z-score in [18], in assay [19] and in assay [20] were -0.397, -0.402 and -0.0444, respectively. The z-score in assay [8] is -1.24 (inactive); in [12], 1.13 (inactive); in assay [13], 0.0977 (inactive); in assay [14], 1.38 (inactive); in assay [16] it was 1.95 (inactive).
On to `C=CCN1C(=O)[C@@]2(O[C@@H](CCn3cc(CCO)nn3)[C@H]([Si](C)(C)c3ccc(OC)cc3)[C@H]2C)c2cc(NC(=O)c3ccc(OC)cc3)ccc21`, for which the composite z-score in assay [1] is -0.0186; in assay [2], 0.463; in assay [3], -0.0493; in assay [4] it was 0.051; in assay [5], 0.0039; in assay [6], 0.457. Also, the composite z-score in [7] is 0.672; in assay [9], 0.309; in assay [10], -0.0994; in assay [11] it was 1.49; in assay [15], 0.674; in [17], -0.0985. Further, the figures for the composite z-score in assay [18], in [19] and in [20] were 1.04, 0.742 and -0.0895, respectively. The z-score in [8] is -2.22 (inactive); in [12] it was -0.0986 (inactive); in assay [13], -1.27 (inactive); in assay [14] it was -0.738 (inactive); in assay [16], 1.31 (inactive).
As for `O=C1c2ccccc2C(=O)c2cc([C@H]3Oc4ccccc4S(=O)(=O)N4CCC[C@@H]34)ccc21`, the composite z-score in [1] was 0.238; in [2] it was -0.845; in assay [3], -0.128; in assay [4] it was -0.639; in [5], -1.09; in assay [6] it was -0.926. The composite z-score in assay [7] is -1.64; in [9], -0.167; in assay [10] it was -0.353; in [11] it was -1.02; in assay [15] it was -0.629; in assay [17] it was -0.276. The composite z-score in assay [18] is -0.566; in [19], -0.259; in [20] it was -0.196. Moreover, the z-score in [8] is -0.933 (inactive); in assay [12] it was -1.31 (inactive); in assay [13], -1.33 (inactive); in assay [14] it was -0.462 (inactive); in assay [16], 2.81 (inactive).
Regarding `COC(=O)[C@@]1(CCC(=O)OC(C)(C)C)COC(c2ccc(OCCCO)cc2)=N1`, the composite z-score in assay [1] was 1.47; in assay [2], -1.53; in [3], -0.212; in assay [4], -1.92; in assay [5] it was -1.89; in assay [6] it was -0.312. The composite z-score in [7] is 0.256; in assay [9], -0.311; in assay [10], -0.405; in [11] it was -0.964; in [15], -0.771; in assay [17], 0.0399. Also, the figures for the composite z-score in [18], in [19] and in assay [20] were -1.99, -1.84 and -0.36, respectively. The z-score in [8] is -0.44 (inactive); in assay [12] it was -1.42 (inactive); in assay [13], -0.502 (inactive); in [14], -0.752 (inactive); in [16] it was 0.989 (inactive).
`COc1ccc(C#Cc2ccc3c(c2)[C@]2(C(=O)N3)[C@H](c3ccc(O)cc3)N3[C@H](c4ccccc4)[C@H](c4ccccc4)OC(=O)[C@H]3[C@@H]2C(=O)N2CCN(c3ncccn3)CC2)cc1`: the composite z-score in assay [1] is 0.286; in assay [2] it was 1.31; in assay [3], -0.0625; in assay [4] it was 0.0869; in assay [5] it was 1.19; in assay [6], 1.64. Besides, the composite z-score in assay [7] worked out at 0.892; in [9], 0.252; in assay [10], 0.186; in assay [11], 1.18; in assay [15] it was 2.01; in [17] it was 0.0708. Moreover, the composite z-score was -0.0098 in assay [18], 0.536 in assay [19] and -0.0854 in assay [20]. Further, the z-score in assay [8] was -0.36 (inactive); in assay [12] it was 0.478 (inactive); in assay [13] it was -1.84 (inactive); in assay [14], 2.15 (inactive); in [16], 1.99 (inactive).

Source of the values: PubChem BioAssay.
